# Test results published in PubChem BioAssay (NCATS).
# Values without a mark were called inactive. Activity calls are given as the source filed them. Calls come from the whole dose curve; as a rule, active = well fitted inhibition curve with a large enough effect; inconclusive = small, poorly fitted or top-dose-only effect; inactive = no such curve, though single readings can be large or run the other way.
# Target: Single-stranded DNA cytosine deaminase (Homo sapiens) (UniProt Q9GZX7)
# Assay: Validation qHTS assay for inhibitors of Activation Induced Cytidine Deaminase (AID): AID signal (AID 1347429)
# Settings: Recombinant AID, FRET ssDNA deamination with UDG, fluorescence; series mostly up to 115 µM; activity change, negative = inhibition: at the top concentration
# Text: Assay Provider (PI) Patricia Gearhart Ph.D. National Institute on Aging National Institute of Health (NIH), Bethesda, MD Assay Provider (PI) Rahul Kohli Ph.D. Perelman School of Medicine University of Pennsylvania, Philadelphia, PA Activation-Induced Deaminase (AID) is a cytosine deaminase which converts cytosine into uracil within stretches of ssDNA. The presence of uracil in DNA initiates a cascade of mutagenic DNA repair to introduce point mutations and DNA double strand breaks. Specific targeting of AID to the immunoglobulin heavy chain loci (Igh) promotes mutagenesis in the antibody variable region for somatic hypermutation (SHM) or switch regions leading to class switch recombination (CSR). However, AID also plays a role in accumulating unnecessary mutations across the genome. Mis-targeting of AID results in the initiation of tumor development and leads to greater drug resistance among cancer cells when continually expressed. To identify an AID inhibitor, a small molecule library will be screened in collaboration with NCATS core facility at NIH. To confirm biological function, inhibitors will be examined in an in vitro murine B-cell activation assay and subsequent secondary validation screens. Top molecules will be further screened to identify inhibitory efficacy against a wild type primary splenocytes assay. Using these approaches, we hope to identify a small molecule with great efficacy and low toxicity for use as a molecular probe to further characterize AID's intricacies, or even as a therapeutic. A FRET based analysis of cytosine deamination, was developed to identify potential inhibitors of AID catalytic activity. This screen has two signal output, Read 1 evaluates the AID inhibition response. The second readout (Read 2) evaluates UDG response and is uses as a counterscreen to exclude false positive inhibitors. Inhibition in AID and inactivity in the UDG signal is the desired outcome for this assay.
# PROTOCOL TABLE SEQUENCE No. (e.g., 1, 2, 3, etc.); […] (e.g., Cells, Incubation, Reagent, etc.); VALUE; DESCRIPTION 1a; Reagent; 3 uL; [4/3x] […] 250 nM DJC20 / 250 nM DJC23 [Substrate] 5; Time; 4 hr; incubation at room temperature 6; Reagent; 4 uL; [2x] 250 mM NaOH 7; Time; 15 sec; centrifuge at 1000 rpm 8; Time; 30 min; incubation at room temperature 9a; Detection; fluorescence (Read 1: AID); EnVision (PerkinElmer) plate reader, 540 excitation and 590 emission filters 9b; Detection; fluorescence (Read 2: UDG); EnVision (PerkinElmer) plate reader, 560 excitation and 665 emission filters NOTES (numbers refer to sequence above) 1a; Reagents were dispensed in a medium-binding black solid-bottom Greiner plates (789176F) using a BioRptr liquid dispenser. Dispense 3 uL of [4/3x] 1 uM AID (provided by Kohli lab) and [4/3x] 2 U/mL UDG (NEB M0280L) into columns 1, 2, 5 to 48. 1b; Dispense 3 uL of [4/3x] 2 U/mL UDG into column 3. 1c; Dispense 3 uL of [4/3x] 1 uM AID into column 4. 2a; Compound ([…] [uM] (0.64; 3.2; 16; 80; 400; 2,000; 10,000; 20,000) double pin-transferred (Dip Factor = 2) using the Kalypsys (Wako USA) pintool equipped with a 1536 pinhead for a final concentration range of 7.32 nM - 114 uM. 2b; 10 mM Aurintricarboxylic Acid (Sigma A1895) (ATA, 8-point, n = 2, 1:2.5 dilution in column 2) double pin-transferred (Dip Factor = 2) using the Kalypsys (Wako USA) pintool equipped with a 1536 pinhead for a [final] range of 186 nM - 114 uM. 3; Room temperature incubation. 4; Dispense 1 uL of substrate mixture from the Kohli lab [4x] […] DJC20 and [4x] 250 nM DJC23 into columns 1 to 48 . 5; Room temperature incubation. 6; Dispense 4 uL of substrate mixture [2x] 250 mM NaOH into columns 1 to 48. 7; Centrifugation step to remove bubbles. 8; Room temperature incubation 9a; Fluorescence signal (column label AID) was read using the EnVision plate reader. Excitation filter = 540(8) nm, barcode = 311; Emission filter = 590(20) nm, barcode = 217; Mirror = D555, barcode = 405. […]
# % is set by controls: 0 for no effect and ±100 for the full control effect.
# Single-stranded DNA cytosine deaminase (Homo sapiens), sequence (Q9GZX7 whole entry, looked up): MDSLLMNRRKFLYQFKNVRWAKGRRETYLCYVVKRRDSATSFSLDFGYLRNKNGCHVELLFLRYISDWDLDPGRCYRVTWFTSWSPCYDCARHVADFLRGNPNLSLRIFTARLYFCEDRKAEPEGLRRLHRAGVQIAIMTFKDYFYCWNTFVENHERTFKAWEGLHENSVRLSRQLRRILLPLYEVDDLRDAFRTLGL
Structure (SMILES),"activity change, negative = inhibition",outcome
c1ccc(C2(c3ccccc3)CC2C2=NCCN2)cc1 (stereo not given),14.8%,–
O=C(N[C@H]1CN2CCC1CC2)c1ccc(Cl)cc1,19.2%,–
Oc1ccc2c3c1O[C@H]1c4[nH]c5c(c4C[C@@]4(O)[C@@H](C2)N(CC2CC2)CC[C@]314)C[C@@]1(O)[C@H]2Cc3ccc(O)c4c3[C@@]1(CCN2CC1CC1)[C@H]5O4,8.84%,–
O=C(O)[C@@H]1CCN1,11.6%,–
O=C(O)Cc1cnc[nH]1,24.2%,–
NCCc1c[nH]c2ccccc12,7.99%,–
C#CCOC(=O)C1=CCCN(C)C1,20.7%,–
C[C@@H]1O[C@H](C[N+](C)(C)C)C[C@H]1O,9.36%,–
COC(=O)[C@@H](N)CCCN=C(N)N[N+](=O)[O-],28.6%,–
c1ccc(CCCN2CCN(CCOC(c3ccccc3)c3ccccc3)CC2)cc1,3.23%,–
CCCN1CCO[C@@H]2c3cc(O)ccc3OC[C@H]21,–,inactive
CCCN(CCC)[C@@H]1CCc2ccc(O)cc2C1,28.8%,–
S=C(NC1CCCCC1)N1CCC(c2cnc[nH]2)CC1,15.9%,–
NC1CCc2cc(O)c(O)cc2C1 (stereo not given),25.1%,–
NC(N)=NOCCC(N)C(=O)O (stereo not given),19.7%,–
NCCc1c[nH]c2ccc(O)cc12,37.1%,–
O=C(Cc1ccc(Cl)c(Cl)c1)N1CCCCC1CN1CCCC1 (stereo not given),12.8%,–
CNCCc1c[nH]c2ccc(O)cc12,35.6%,–
CS(=N)(=O)CC[C@H](N)C(=O)O (stereo not given in full),10.6%,–
C[C@]12CCC3C(CC[C@H]4C[C@H](O)CC[C@]34C)C1CC[C@@H]2C(=O)CO (stereo not given in full),13.7%,–

Structure (SMILES),"activity change, negative = inhibition",outcome
CNCCc1ccc(O)c(O)c1,149%,–
C[C@]12N[C@H](Cc3ccccc31)c1ccccc12,2.17%,–
NC(CP(=O)(O)O)C(=O)O (stereo not given),12.6%,–
NC(CCP(=O)(O)O)C(=O)O (stereo not given),9.66%,–
c1ccc2sc(C3(N4CCCCC4)CCCCC3)cc2c1,18.6%,–
C/C=C(/C)C(=O)O[C@H]1C(C)=C2[C@H]([C@@H]1OC(=O)CCCCCCC)[C@@](C)(OC(C)=O)C[C@H](OC(=O)CCC)[C@@]1(O)[C@H]2OC(=O)[C@@]1(C)O,-10.1%,–
Cc1nccc2c1[nH]c1ccccc12,24.4%,–
COc1cc(C(O)CN)ccc1O (stereo not given),53.7%,–
NCc1cc(=O)[nH]o1,11.7%,–
CC[C@@]1(O)C(=O)OCc2c1cc1n(c2=O)Cc2cc3ccccc3nc2-1,25.7%,–
CCCN(CCC)C1CCc2ccc(O)cc2C1 (stereo not given),23.1%,–
Clc1cnc(Oc2ccc(Oc3ncc(Cl)cc3Cl)cc2)c(Cl)c1,3.8%,–
NC(=NCCC[C@H](N)C(=O)O)N[N+](=O)[O-],14.3%,–
Cc1c(C(=O)c2cccc3ccccc23)c2cccc3c2n1[C@H](CN1CCOCC1)CO3,-0.894%,–
CC(C)Oc1cccnc1N(C)C1CCN(Cc2ccccc2)CC1,39.9%,–
CC1=NN=C(c2ccc(N)cc2)c2cc3c(cc2C1)OCO3,4.82%,–
NC1CC1c1ccccc1 (stereo not given),7.87%,–
CN[C@@H]1C[C@@H](c2ccc(Cl)c(Cl)c2)c2ccccc21,13.5%,–
NC(=O)CN1CC(O)CC1=O (stereo not given),7.73%,–
O=C(O)CC[N+](=O)[O-],15.2%,–
